The campaign covered roughly 350,000 compounds. About 2,100 (0.6%) were called active. The entries come from a sample that favours actives as a whole. Unmarked numbers belong to inactive results.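 How the source made its calls: active means inhibition of the ligand-induced calcium signal above about 50% at the single tested concentration (limit read from the data); inactive means the rest.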

A short description of the experiment: antagonists of CRF-BP/CRF-R2 complex, primary screen, cell-based, HEK293, calcium dye fluorescence, uHTS (AID 588475). Conditions: CRF-induced calcium fluorescence, at 11.8 µM, stronger effect = higher value.
Take `O=c1c2ccccc2nc(-c2ccc(Cl)cc2Cl)n1-c1ccncc1`: the inhibition was 13.6%. Under `CCCCCn1c(=O)c(C(=O)Nc2c(C)n(C)n(-c3ccccc3)c2=O)c(O)c2ccccc21` stands 56.7% (active); under `CCCCCn1c(=O)c(C(=O)NCc2ccccc2)c(O)c2ccccc21`, 3.02%. Turning to `O=C(COc1ccc2ccccc2c1)N1CCN(Cc2ccncc2)CC1`, the inhibition was -1.35%. The same measure for `CCCCn1c(=O)c(C(=O)Nc2ccccc2Cl)c(O)c2ccccc21`: -17.9%.

Usually inhibition stands for the drop in the measured response relative to a control, in per cent.

Source of the values: PubChem BioAssay AID588475 (Sanford-Burnham Center for Chemical Genomics, 2011).
